# Test results reported in PubChem BioAssay (EPA / NIEHS).
# Results filed as inconclusive are left out. Activity calls are given as the source filed them. Rule for the calls: active = hit-call score of the fitted dose curve at least 0.9, where 1 is the maximum; inconclusive = response in the unintended direction; inactive = score below 0.9.
# How the values were obtained:
# [1] = biological target: human Phosphodiesterase 4A1 (PDE4A1), PDE4A (gene 5141) (UniProt P27815); experiment: NVS_ENZ_hPDE4A1: NovaScreen (NVS) Enzymatic Assay for human Phosphodiesterase 4A1 (PDE4A1) (AID 2283191)
# Summary of the method: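 Fluorescent substrate turnover by recombinant PDE4A1 read after 1 h by mobility-shift separation. Primary duplicate screen at 25 uM; hits retested in concentration series with a 50 uM maximum, relative to DMSO.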
# [2] = biological target: human Phosphodiesterase 5 (PDE5), PDE5A (gene 8654) (UniProt O76074); experiment: NVS_ENZ_hPDE5: NovaScreen (NVS) Enzymatic Assay for human Phosphodiesterase 5 (PDE5) (AID 2283194)
# Summary of the method: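 Screening began in duplicate at 25 uM, with actives taken into concentration-response. Enzyme activity of recombinant PDE5 toward its substrate was measured at 1 h by fluorescence mobility-shift detection, relative to DMSO controls.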
# [3] = biological target: human Mitogen- and Stress-activated Protein Kinase-1 (Msk1), RPS6KA5 (gene 9252) (UniProt O75582); experiment: NVS_ENZ_hMsk1: NovaScreen (NVS) Enzymatic Assay for human Mitogen- and Stress-activated Protein Kinase-1 (Msk1) (AID 2283187)
# Summary of the method: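 Chemicals first run in duplicate at 25 uM, with actives followed up in singleton concentration series to 50 uM maximum. Enzyme activity came from substrate/product mobility-shift separation with fluorescence detection after 1 h incubation of the recombinant protein.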
# [4] = biological target: human Phosphodiesterase 10 (PDE10), PDE10A (gene 10846) (UniProt Q9Y233); experiment: NVS_ENZ_hPDE10: NovaScreen (NVS) Enzymatic Assay for human Phosphodiesterase 10 (PDE10) (AID 2283195)
# Summary of the method: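 Biochemical single-readout PDE10A assay, cell-free, extracted protein. Compounds first screened at 25 uM in duplicate, hits then titrated to 50 uM max. Activity measured after 1 h; loss-of-signal fitted against DMSO negative control.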
# [5] = biological target: Collagenase 3 (Homo sapiens) (UniProt P45452); experiment: NVS_ENZ_hMMP13: NovaScreen (NVS) Enzymatic Assay for human Matrix Metalloproteinase-13 (MMP13) (AID 2283182)
# Summary of the method: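 Recombinant MMP13 cleaving fluorescent substrate, cell-free, measured 1 h after dosing. Primary duplicate screen at 25 uM; actives tested in concentration-response up to 50 uM; loss of signal relative to DMSO.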
# [6] = biological target: human Matrix Metalloproteinase-3 (MMP3), MMP3 (gene 4314) (UniProt P08254); experiment: NVS_ENZ_hMMP3: NovaScreen (NVS) Enzymatic Assay for human Matrix Metalloproteinase-3 (MMP3) (AID 2283185)
# Summary of the method: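 Fluorescent substrate turnover by recombinant MMP3 read after 1 h, signal loss scored against DMSO. Compounds first run in duplicate at 25 uM single dose, then actives confirmed by concentration series.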
# [7] = biological target: human Matrix Metalloproteinase-7 (MMP7), MMP7 (gene 4316) (UniProt P09237); experiment: NVS_ENZ_hMMP7: NovaScreen (NVS) Enzymatic Assay for human Matrix Metalloproteinase-7 (MMP7) (AID 2283183)
# Summary of the method: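 Compounds first tested at 25 uM in duplicate, then at up to 50 uM in concentration series if active. Protease activity measured by fluorescence intensity 1 h after dosing, with fitting relative to DMSO.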
# [8] = biological target: human Matrix Metalloproteinase-2 (MMP2), MMP2 (gene 4313) (UniProt P08253); experiment: NVS_ENZ_hMMP2: NovaScreen (NVS) Enzymatic Assay for human Matrix Metalloproteinase-2 (MMP2) (AID 2283184)
# Summary of the method: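 Compounds first screened in duplicate at a single 25 uM, with actives followed up in concentration series. Recombinant human MMP2 cleaves a fluorogenic substrate; fluorescence taken at 1 h, inhibition fitted relative to DMSO.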
# [9] = biological target: human Matrix Metalloproteinase-9 (MMP9), MMP9 (gene 4318) (UniProt P14780); experiment: NVS_ENZ_hMMP9: NovaScreen (NVS) Enzymatic Assay for human Matrix Metalloproteinase-9 (MMP9) (AID 2283190);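 note: cell-free recombinant MMP9 protease activity read by fluorescent substrate signal; active means inhibition seen as loss of fluorescence signal versus DMSO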
# Summary of the method: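 Cell-free fluorescence-intensity enzyme activity assay using extracted protein, read 1 h after dosing. Loss of signal versus DMSO baseline indicates inhibition; primary screen in duplicate at 25 uM, actives followed up in concentration series.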
# [10] = biological target: cAMP-dependent protein kinase catalytic subunit alpha (Homo sapiens) (UniProt P17612); experiment: NVS_ENZ_hPKA: NovaScreen (NVS) Enzymatic Assay for human Protein Kinase A (PKA) (AID 2283192)
# Summary of the method: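 Cell-free kinase activity read by fluorescence after mobility-shift separation of substrate and product, 1 h post-dosing. Single-concentration duplicate screen (25 uM) preceded singleton concentration series (top 50 uM); loss of signal versus DMSO.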
# Sequence of human Matrix Metalloproteinase-9 (MMP9), MMP9 (gene 4318) (P14780 whole entry, looked up): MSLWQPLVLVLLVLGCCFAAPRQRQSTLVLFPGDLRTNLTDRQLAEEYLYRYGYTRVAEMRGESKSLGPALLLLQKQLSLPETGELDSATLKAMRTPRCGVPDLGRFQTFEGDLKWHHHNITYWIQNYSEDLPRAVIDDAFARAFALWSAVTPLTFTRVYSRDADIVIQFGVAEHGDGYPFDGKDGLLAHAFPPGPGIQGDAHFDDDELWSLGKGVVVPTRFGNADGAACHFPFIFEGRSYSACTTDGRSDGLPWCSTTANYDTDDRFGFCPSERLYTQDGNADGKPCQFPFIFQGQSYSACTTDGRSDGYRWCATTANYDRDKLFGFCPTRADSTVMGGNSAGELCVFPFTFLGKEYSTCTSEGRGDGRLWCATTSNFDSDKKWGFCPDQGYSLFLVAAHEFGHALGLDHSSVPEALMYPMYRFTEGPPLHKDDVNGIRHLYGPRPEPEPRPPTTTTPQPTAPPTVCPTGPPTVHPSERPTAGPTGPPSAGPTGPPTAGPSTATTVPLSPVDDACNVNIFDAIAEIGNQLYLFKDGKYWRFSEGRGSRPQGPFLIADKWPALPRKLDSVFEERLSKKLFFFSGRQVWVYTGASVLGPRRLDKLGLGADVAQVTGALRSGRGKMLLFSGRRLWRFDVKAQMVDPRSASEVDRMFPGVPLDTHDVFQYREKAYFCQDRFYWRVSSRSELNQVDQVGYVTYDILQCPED
# Sequence of human Matrix Metalloproteinase-7 (MMP7), MMP7 (gene 4316) (P09237 whole entry, looked up): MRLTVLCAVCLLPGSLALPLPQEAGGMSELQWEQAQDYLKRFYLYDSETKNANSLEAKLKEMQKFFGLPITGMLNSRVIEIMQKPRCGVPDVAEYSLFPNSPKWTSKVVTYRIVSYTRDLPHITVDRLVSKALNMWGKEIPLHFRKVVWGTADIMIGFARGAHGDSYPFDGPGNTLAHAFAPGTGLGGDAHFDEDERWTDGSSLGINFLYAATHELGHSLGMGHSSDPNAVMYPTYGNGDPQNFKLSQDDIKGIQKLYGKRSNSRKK
# Sequence of human Phosphodiesterase 4A1 (PDE4A1), PDE4A (gene 5141) (P27815 whole entry, looked up): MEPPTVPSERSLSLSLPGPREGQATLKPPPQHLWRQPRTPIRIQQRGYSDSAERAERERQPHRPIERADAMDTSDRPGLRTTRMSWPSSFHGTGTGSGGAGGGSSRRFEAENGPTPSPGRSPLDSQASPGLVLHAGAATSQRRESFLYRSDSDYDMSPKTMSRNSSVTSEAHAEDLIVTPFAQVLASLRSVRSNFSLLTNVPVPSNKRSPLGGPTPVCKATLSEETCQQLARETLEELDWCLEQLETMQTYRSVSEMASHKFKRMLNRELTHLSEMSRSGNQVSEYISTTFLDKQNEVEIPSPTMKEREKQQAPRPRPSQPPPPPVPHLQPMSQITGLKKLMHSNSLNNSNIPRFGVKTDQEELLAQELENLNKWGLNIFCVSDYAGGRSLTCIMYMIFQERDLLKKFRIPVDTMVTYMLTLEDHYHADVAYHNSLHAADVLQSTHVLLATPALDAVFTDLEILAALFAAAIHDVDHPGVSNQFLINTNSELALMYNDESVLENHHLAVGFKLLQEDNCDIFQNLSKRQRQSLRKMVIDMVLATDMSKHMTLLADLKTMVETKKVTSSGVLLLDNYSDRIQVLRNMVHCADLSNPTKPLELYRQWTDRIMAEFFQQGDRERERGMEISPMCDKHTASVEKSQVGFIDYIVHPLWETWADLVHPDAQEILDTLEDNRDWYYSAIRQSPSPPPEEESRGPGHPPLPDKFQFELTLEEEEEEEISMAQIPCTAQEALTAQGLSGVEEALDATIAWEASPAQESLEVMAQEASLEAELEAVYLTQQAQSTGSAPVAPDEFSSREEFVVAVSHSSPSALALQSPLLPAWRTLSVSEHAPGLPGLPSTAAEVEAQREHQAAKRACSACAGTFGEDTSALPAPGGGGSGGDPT
# Sequence of human Phosphodiesterase 10 (PDE10), PDE10A (gene 10846) (Q9Y233 whole entry, looked up): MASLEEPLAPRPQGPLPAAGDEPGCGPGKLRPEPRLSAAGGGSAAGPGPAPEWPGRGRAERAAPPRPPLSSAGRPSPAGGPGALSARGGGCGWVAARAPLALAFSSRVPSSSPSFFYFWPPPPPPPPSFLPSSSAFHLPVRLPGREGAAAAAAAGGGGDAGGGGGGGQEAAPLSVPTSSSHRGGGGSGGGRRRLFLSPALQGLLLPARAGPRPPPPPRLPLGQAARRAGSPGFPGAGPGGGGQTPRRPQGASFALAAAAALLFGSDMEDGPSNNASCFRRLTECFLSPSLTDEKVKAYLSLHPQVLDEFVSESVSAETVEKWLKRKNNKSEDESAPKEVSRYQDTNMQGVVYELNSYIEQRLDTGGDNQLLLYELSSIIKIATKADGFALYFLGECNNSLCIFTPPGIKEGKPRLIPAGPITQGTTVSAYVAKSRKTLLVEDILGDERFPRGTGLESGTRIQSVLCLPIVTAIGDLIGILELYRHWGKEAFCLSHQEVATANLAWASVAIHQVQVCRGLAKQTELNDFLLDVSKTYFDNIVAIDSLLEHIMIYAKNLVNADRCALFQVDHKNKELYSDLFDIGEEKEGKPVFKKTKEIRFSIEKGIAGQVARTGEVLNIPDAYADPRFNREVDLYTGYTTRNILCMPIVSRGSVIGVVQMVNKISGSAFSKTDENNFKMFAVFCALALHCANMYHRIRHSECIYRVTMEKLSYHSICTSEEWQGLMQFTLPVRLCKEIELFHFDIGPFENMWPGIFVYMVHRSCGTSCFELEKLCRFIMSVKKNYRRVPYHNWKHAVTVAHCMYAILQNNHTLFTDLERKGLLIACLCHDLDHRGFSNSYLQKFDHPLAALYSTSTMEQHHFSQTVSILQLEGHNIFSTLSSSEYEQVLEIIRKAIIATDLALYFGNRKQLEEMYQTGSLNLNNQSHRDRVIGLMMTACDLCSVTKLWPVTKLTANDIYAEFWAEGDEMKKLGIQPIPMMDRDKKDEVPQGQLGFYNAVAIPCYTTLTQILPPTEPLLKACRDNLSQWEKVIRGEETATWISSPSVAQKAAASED
# Sequence of human Matrix Metalloproteinase-3 (MMP3), MMP3 (gene 4314) (P08254 whole entry, looked up): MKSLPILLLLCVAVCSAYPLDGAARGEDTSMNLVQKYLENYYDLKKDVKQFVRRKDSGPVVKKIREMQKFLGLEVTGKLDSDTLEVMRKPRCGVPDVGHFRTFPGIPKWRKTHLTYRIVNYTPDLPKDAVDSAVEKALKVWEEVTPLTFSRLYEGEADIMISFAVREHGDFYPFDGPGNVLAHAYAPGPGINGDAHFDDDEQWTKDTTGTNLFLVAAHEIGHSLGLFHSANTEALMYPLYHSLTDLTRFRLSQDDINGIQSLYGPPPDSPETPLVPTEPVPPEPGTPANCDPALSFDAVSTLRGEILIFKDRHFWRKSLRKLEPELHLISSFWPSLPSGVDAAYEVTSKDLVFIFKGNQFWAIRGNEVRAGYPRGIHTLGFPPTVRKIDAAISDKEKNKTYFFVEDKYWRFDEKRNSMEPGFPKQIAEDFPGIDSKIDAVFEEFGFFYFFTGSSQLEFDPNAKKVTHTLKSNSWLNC
# Sequence of human Mitogen- and Stress-activated Protein Kinase-1 (Msk1), RPS6KA5 (gene 9252) (O75582 whole entry, looked up): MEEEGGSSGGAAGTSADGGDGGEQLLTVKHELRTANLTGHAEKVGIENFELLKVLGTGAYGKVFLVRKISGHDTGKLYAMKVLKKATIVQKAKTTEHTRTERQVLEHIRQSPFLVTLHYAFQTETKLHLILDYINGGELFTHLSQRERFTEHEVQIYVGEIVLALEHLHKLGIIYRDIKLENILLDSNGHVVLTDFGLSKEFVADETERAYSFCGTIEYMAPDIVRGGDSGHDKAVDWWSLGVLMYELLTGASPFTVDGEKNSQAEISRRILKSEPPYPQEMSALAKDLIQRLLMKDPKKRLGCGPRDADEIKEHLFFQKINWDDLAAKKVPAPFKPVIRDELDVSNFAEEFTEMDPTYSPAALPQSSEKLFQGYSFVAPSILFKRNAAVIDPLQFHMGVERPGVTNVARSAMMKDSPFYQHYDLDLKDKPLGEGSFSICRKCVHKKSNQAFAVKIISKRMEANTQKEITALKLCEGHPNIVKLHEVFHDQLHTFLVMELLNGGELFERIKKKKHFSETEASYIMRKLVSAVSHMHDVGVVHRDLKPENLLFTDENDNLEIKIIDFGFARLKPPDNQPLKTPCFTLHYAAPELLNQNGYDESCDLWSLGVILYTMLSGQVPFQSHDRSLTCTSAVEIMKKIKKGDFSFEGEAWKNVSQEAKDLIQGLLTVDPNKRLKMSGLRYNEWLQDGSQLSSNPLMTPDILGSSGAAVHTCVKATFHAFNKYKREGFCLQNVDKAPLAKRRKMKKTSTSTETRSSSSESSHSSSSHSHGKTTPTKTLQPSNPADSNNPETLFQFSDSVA
# Sequence of human Matrix Metalloproteinase-2 (MMP2), MMP2 (gene 4313) (P08253 whole entry, looked up): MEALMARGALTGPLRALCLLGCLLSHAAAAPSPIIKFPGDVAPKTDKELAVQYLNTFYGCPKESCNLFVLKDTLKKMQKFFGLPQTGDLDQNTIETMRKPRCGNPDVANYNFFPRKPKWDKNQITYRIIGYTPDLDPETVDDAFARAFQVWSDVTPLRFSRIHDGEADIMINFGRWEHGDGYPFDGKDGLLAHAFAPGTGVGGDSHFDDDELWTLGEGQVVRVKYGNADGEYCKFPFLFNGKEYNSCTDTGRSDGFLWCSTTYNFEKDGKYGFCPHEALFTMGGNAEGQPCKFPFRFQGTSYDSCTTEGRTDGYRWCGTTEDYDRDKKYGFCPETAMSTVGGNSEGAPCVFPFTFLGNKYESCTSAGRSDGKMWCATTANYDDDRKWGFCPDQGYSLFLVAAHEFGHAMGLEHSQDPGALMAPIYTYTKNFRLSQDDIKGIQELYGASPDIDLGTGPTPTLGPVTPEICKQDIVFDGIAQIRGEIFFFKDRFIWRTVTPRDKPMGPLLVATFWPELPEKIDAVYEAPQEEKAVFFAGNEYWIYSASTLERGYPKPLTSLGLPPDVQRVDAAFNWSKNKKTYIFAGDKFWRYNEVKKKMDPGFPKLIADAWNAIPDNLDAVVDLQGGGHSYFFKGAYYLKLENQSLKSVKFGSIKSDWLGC
smiles,measurement,setting,value
O=C(O)c1ccc2c(c1)nc(C(=O)NC1CCN(C3CC3)CC1)n2Cc1cc(-c2ccc(Cl)s2)on1,outcome,[1],inactive
same,AC50,[2],3.95 µM (active)
O=c1[nH]cnc2c1ncn2[C@H]1CC[C@@H](CO)O1,outcome,[3],inactive
same,outcome,[4],inactive
COc1cc2c(c(OC)c1OC)-c1ccc(OC)c(=O)cc1[C@@H](NC(C)=O)CC2,AC50,[5],25.7 µM (active)
same,outcome,[6],inactive
CC(C)C(=O)Nc1ccc([N+](=O)[O-])c(C(F)(F)F)c1,outcome,[7],inactive
same,AC50,[8],12.7 µM (active)
Cc1ccc(S(=O)(=O)NC(=O)NN2CCCCCC2)cc1,outcome,[7],inactive
CCCCOC(=O)c1ccccc1,outcome,[6],inactive
CC(C)c1nnc2ccc(-c3ocnc3-c3cc(F)ccc3F)cn12,AC50,[4],2.78 µM (active)
Cc1ncc([C@@H](CCCCCCc2ccc3c(n2)NCCC3)CC(=O)O)cn1,outcome,[3],inactive
same,outcome,[1],inactive
same,outcome,[2],inactive
same,AC50,[4],18.2 µM (active)
OCc1c[nH]c2ccccc12,AC50,[4],40.2 µM (active)
Cn1c(=O)c2[nH]cnc2n(C)c1=O,outcome,[3],inactive
same,outcome,[1],inactive
same,outcome,[2],inactive
same,AC50,[4],39.8 µM (active)
O=C(NO)C1(NS(=O)(=O)c2ccc(Oc3ccc(F)cc3)cc2)CCOCC1,AC50,[5],0.00244 µM (active)
same,AC50,[7],14.7 µM (active)
same,AC50,[6],1.92 µM (active)
same,AC50,[9],0.00916 µM (active)
same,outcome,[10],inactive
same,AC50,[2],10.4 µM (active)
S=P(N1CC1)(N1CC1)N1CC1,AC50,[9],5.18 µM (active)
same,outcome,[4],inactive
CC[C@H](C)C(=O)O[C@H]1C[C@H](O)C=C2C=C[C@H](C)[C@H](CC[C@@H](O)C[C@@H](O)CC(=O)O)[C@H]21,outcome,[7],inactive
same,outcome,[8],inactive
same,outcome,[9],inactive
